From PubChem
TNFa cytotox: toxic to HUVEC cells under TNF alpha stimulation. HUVEC TNFalpha-stimulated, Hoechst cell count, imaging. cell count reduction, % at 2 µM. actives 0.17% (n = 93,000). AID 848;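 active means cell count reduction exceeding the screen mean by over 5 SD, scaled to untreated wells per plate, cut at about 78% in these data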;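 further: cells counted after 24 h of TNF alpha exposure following the 1 h pretreatment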
IL1B NFkB inh: blocks IL-1B driven NFkB nuclear translocation in HUVEC cells | HUVEC IL-1B NFkB p65 nuclear translocation imaging | inhibition, % at 2 µM | actives 0.43% (n = 94,000) | AID 796;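 active means inhibition above about 30% together with a positive call from visual inspection of the well image, limit read from the data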;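 further: nuclear over cytoplasmic p65 intensity ratio measured by imaging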
VCAM1 TNFa inh: reduces TNF alpha induced VCAM1 expression in HUVEC; HUVEC TNFa-induced VCAM-1 immunofluorescence, high-content imaging; inhibition, % at 2 µM; actives 0.48% (n = 95,000); AID 802;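 active means inhibition above the batch mean plus 3 SD, with images confirmed as a hit by eye, cut at about 37% in these data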
IL1B NFkB pot: enhances IL-1B driven NFkB nuclear translocation. activation, % at 2 µM. HUVEC IL-1B NFkB p65 nuclear translocation imaging. actives 0.3% (n = 94,000);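 active means activation above 40%, about the mean plus 3 SD, also judged a hit on visual image review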;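 further: percent activation is computed from the nuclear over cytoplasmic p65 intensity ratio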
HUVEC tox IL1B: toxic to HUVEC cells under IL-1B stimulation. actives 0.41% (n = 94,000). AID 845. cell count reduction, % at 2 µM. HUVEC cell count loss, Hoechst imaging, IL-1B stimulated;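 active means cell count reduction more than 3 SD above the screen-wide mean, cut at about 70% in these data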
Each line names hits and unclear results; the compound was inactive in the other large screens. Rows were chosen to be rich in hits. Some 1.5% of all compounds tested hit in one or more screens of this group.

O=C(CSc1nnc(-c2ccco2)n1-c1ccccc1)N1CCOCC1	none
CCN=C1SC(C(N)=O)CC(=O)N1CC (stereo not drawn)	none
CC1Oc2ccccc2C=C1/C=C1/SC(N2CCOCC2)=NC1=O (stereo not drawn)	VCAM1 TNFa inh 52.0
CCCCN(C(=O)NC(=O)Nc1cccc(C)c1C)S(C)(=O)=O	VCAM1 TNFa inh 90
C(#CCN1CCOCC1)COCCCOC(c1ccccc1)c1ccccc1	none
CCOC(=O)C1C(c2cccs2)NC(=O)N(C)C1(O)C(F)(F)F (stereo not drawn)	none
O=C(CCC(=O)OCC(=O)c1ccccc1)NC1CCCCC1	none
COC(=O)C1=C(C)N(CCc2ccccc2)C(=O)C1	IL1B NFkB inh 88, HUVEC tox IL1B 93
CCOC(=O)CNC(=O)c1cn(C)c(=O)c2cc(OC)c(OC)cc12	none
CCCCCOC(=O)Nc1nnc(CCCCC)s1	HUVEC tox IL1B 90
CC(=O)NCC(=O)N(c1ccccc1)C1(C(=O)NC2CCCCC2)CCCCC1	none
Cc1occc1-c1nnc(SCC(=O)NCc2cccs2)n1-c1ccc(F)cc1	none
O=C(Nc1ccccc1)c1ccn[nH]1	IL1B NFkB inh 31
COc1ccc2nc(NC(=O)c3cc(C)oc3C)sc2c1	none
C/C(=C\c1ccccc1)CN1CCC(C(=O)N2CCC(C)CC2)CC1	IL1B NFkB pot 46
CCC(C)(C)NC(=O)C(c1ccncc1)N(Cc1ccc(C)cc1)C(=O)c1csnn1 (stereo not drawn)	HUVEC tox IL1B 90
CCOC(=O)c1cccc(Nc2nc(C)cc(C)n2)c1	HUVEC tox IL1B 82.7
COc1ccccc1NC(=O)C(CCS(C)(=O)=O)N1C(=O)c2ccccc2C1=O (stereo not drawn)	IL1B NFkB pot 42
CCN1C(=O)CSC1=NC12CC3CC(CC(C3)C1)C2	VCAM1 TNFa inh 96
CNC(=O)c1sc(-c2ccc(Cl)cc2)nc1C	HUVEC tox IL1B 75
CCCCCCCOC(=O)C1=C(C)Nc2ncnn2C1c1cccs1 (stereo not drawn)	IL1B NFkB pot 41
O=C(CC1CCCC1)Nc1nnc(C2CC2)s1	none
CC(C)OC(=O)CSc1nnc(-c2cnccn2)n1C	none
Cn1c(/C=N/n2cnnc2)nc2ccccc21	IL1B NFkB inh 99, HUVEC tox IL1B 85
COc1cccc(C2C(C(C)=O)=C(O)C(=O)N2CCc2c[nH]c3ccccc23)c1 (stereo not drawn)	none
COc1cccc(C(=O)Oc2cc(N)n(S(=O)(=O)c3ccc(C)cc3)n2)c1OC	IL1B NFkB inh 32
CCCN1C2CCCC1CC(NC(=O)c1ccc(F)cc1)C2 (stereo not drawn)	none
CC1CCc2c(sc(NC(=O)C(=O)NCc3ccco3)c2C#N)C1 (stereo not drawn)	IL1B NFkB pot 42
CCN(CC)CCCn1c(=S)[nH]c2ccc(Cl)cc2c1=O	none
CC(=O)Nc1ccc(NC(=O)CN2CCN(c3cccc(C(F)(F)F)c3)CC2)cc1	IL1B NFkB inh 34
N#Cc1c(N)nc2c(c1-c1cccc(O)c1)CCCCCC2	none
O=C(CN1CCN(c2ccccn2)CC1)Nc1ccc(F)cc1	none
COc1cccc(C(=O)N(CN2CCCC2=O)c2ccccc2OC)c1	none
CC(NC(=O)COC(=O)Cc1ccsc1)C1CC2CCC1C2 (stereo not drawn)	VCAM1 TNFa inh 88
Cc1cc(C)nc(SCC(=O)NC2=NC(=O)C(C)S2)n1 (stereo not drawn)	HUVEC tox IL1B 78
CCCCCNC(=O)C(C#N)c1nc2ccccc2nc1N1CC(C)OC(C)C1 (stereo not drawn)	none
COCCNc1nnc(SCC(=O)N2CCN(S(=O)(=O)c3ccccc3)CC2)s1	none
COc1ccc(NC(=O)COC(=O)CCCc2c[nH]c3ccccc23)cc1	none (no result: TNFa cytotox)
CCc1ccc(N2CC(C(=O)OCC(=O)NC3CCS(=O)(=O)C3)CC2=O)cc1 (stereo not drawn)	HUVEC tox IL1B 92 (no result: TNFa cytotox)
COc1cc(OC)c(C2N(c3cc(C)on3)C(=O)C3CCCN32)cc1OC (stereo not drawn)	none
CC(C)(C)C(=O)/C(=C\c1ccc([N+](=O)[O-])cc1)n1cncn1	IL1B NFkB inh 68.9
CCOC(=O)Nc1nnc(CCc2ccccc2)s1	IL1B NFkB inh 101
N#Cc1c2c(c(NCc3ccco3)n3c1nc1ccccc13)CCC2	TNFa cytotox 84.2
COc1cc2[nH]c(=O)n(Cc3ccc(C(=O)NC4CCCC4)cc3)c(=O)c2cc1OC	IL1B NFkB pot 46.2
COC(=O)c1cn(NC(=O)c2ccc(OC)c(OC)c2)c(=O)c2ccccc12	IL1B NFkB inh 39
COc1ccccc1CNC(=O)c1c(-c2ccccc2)nn(-c2ccccc2)c1C	none
CCOC(=O)CN1C(=O)C(=O)c2cccc(C)c21	none
O=C(COc1cc(Cl)c(Cl)cc1Cl)NCCN1CCOCC1	none
C=CCSc1nc2ccccc2n1Cc1nnc(-c2cccs2)o1	none
COc1cc(NC(=O)Nc2cccc(C(C)=O)c2)cc(OC)c1OC	HUVEC tox IL1B 72
COc1cc2[nH]c(=O)n(Cc3ccc(C(=O)NCCCN4CCN(C)CC4)cc3)c(=O)c2cc1OC	none
CCCOc1c(Cl)cc(C(=O)Nc2ccc3c(c2)OCO3)cc1OCC	none
CCOC(=O)CSc1cc(CS(=O)(=O)c2ccccc2)nc(-c2ccccc2)n1	HUVEC tox IL1B 83
Cc1csc(NC(=O)CSc2ncnc3c2cnn3-c2ccccc2Cl)n1	none
Cn1c(=N)n(CC(O)c2cccc3ccccc23)c2ccccc21 (stereo not drawn)	TNFa cytotox 83
O=S(=O)(Cc1nc2ccccc2s1)c1ccccc1	none
O=C(CN1C(=O)C2CCc3[nH]c4ccccc4c3C2C1=O)N1CCCC1 (stereo not drawn)	TNFa cytotox 86.3
COc1ccc(OC)c(CCNC(=O)CS(=O)(=O)Cc2nc(-c3ccccc3C)oc2C)c1	none
Cc1cccc2c1NC(C)CC2C (stereo not drawn)	none
CSC(=O)CC(=O)NC(=O)c1ccccc1	HUVEC tox IL1B 89
CCCCCCCCS(=O)c1sc2nc(C)cc(C)c2c1N (stereo not drawn)	none
C=C(Cl)COc1cc(C)cc2oc(=O)cc(CC)c12	IL1B NFkB inh 47
COc1ccccc1CC(=O)Nc1ccc(-c2noc(COc3cccc(C)c3C)n2)cc1	none
CN1C(=O)C(O)(C2COC(C)(C)CC2=O)c2ccccc21 (stereo not drawn)	none
CN(C)S(=O)(=O)c1ccc2c(c1)c(=O)c(C(=O)N1CCOCC1)cn2C	IL1B NFkB inh 65.6
CC(C)CNc1nc(=S)nc(N(C)C)[nH]1	IL1B NFkB inh 37
CCOC(=O)c1cc(-c2cc3ccccc3o2)nc2c1c(=O)[nH]c(=O)n2CCOC	none
CC(NCc1ccc2c(c1)OCO2)C(=O)NC1CCCc2ccccc21 (stereo not drawn)	TNFa cytotox 95 (no result: VCAM1 TNFa inh)
Cn1c(N)c(C(=O)COC(=O)CCc2c[nH]c3ccccc23)c(=O)n(C)c1=O	IL1B NFkB pot 55
O=C(Nc1ccc(-c2cn3ccsc3n2)cc1)C1CCCC1	IL1B NFkB inh 100, HUVEC tox IL1B 90
